In PubChem BioAssay AID1159580 (chemical genetic matrix, 2015):
In all, about 5,500 compounds went through this assay and about 2,000 (36%) were called active. Roughly 18% stayed inconclusive and do not appear here. No stated cut-off is given here; in the data, active means normalized growth mostly below about 0.91 (no sharp cut-off); inconclusive means no clear call, values can overlap the other calls; inactive means mostly above about 0.92. This is one part of the list.

Assay: chemical genetic growth profiling, strain panel (AID 1159580);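 further: tested at 20 µM; growth read once vehicle control cultures reached saturation at 30 °C; 1 = growth at the plate median or of vehicle wells; lower values mean less growth of the strain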
Conditions: growth OD

Measured: normalized growth

CC(C)[C@@H]1CC[C@@H](C)C[C@H]1O
inactive: S. cerevisiae deletion strains, locus YJR066W, strain TOR1, active compounds read low 0.942 | S. cerevisiae deletion strains, locus YJR075W, strain HOC1, active compounds read low 1.01 | S. cerevisiae deletion strains, locus YKL009W, strain mrt4, active compounds read low 1 | S. cerevisiae deletion strains, locus YKL068W, active compounds read low 1.01 | S. cerevisiae deletion strains, locus YKL085W, strain MDH1 (second series), active compounds read low 1.01 | S. cerevisiae deletion strains, locus YKL085W, strain MDH1, active compounds read low 1.01 | S. cerevisiae deletion strains, locus YKL160W, strain elf1, active compounds read low 0.986 | S. cerevisiae deletion strains, locus YKL190W, strain CNB1, active compounds read low 1.01 | S. cerevisiae deletion strains, locus YKR001C, strain vps1, active compounds read low 1 | S. cerevisiae deletion strains, locus YKR026C, strain gcn3, active compounds read low 0.987 | S. cerevisiae deletion strains, locus YKR091W, strain srl3, active compounds read low 0.974 | S. cerevisiae deletion strains, locus YLL001W, strain dnm1, active compounds read low 0.997 | S. cerevisiae deletion strains, locus YLL026W, active compounds read low 1 | S. cerevisiae deletion strains, locus YLL041C, strain sdh2, active compounds read low 0.978 | S. cerevisiae deletion strains, locus YLR027C, strain aat2, active compounds read low 0.997 | S. cerevisiae deletion strains, locus YLR039C, strain RIC1, active compounds read low 1 | S. cerevisiae deletion strains, locus YLR058C, strain SHM2, active compounds read low 1 | S. cerevisiae deletion strains, locus YLR102C, strain apc9, active compounds read low 1.02 | S. cerevisiae deletion strains, locus YLR113W, strain HOG1, active compounds read low 0.973 | S. cerevisiae deletion strains, locus YLR221C, strain rsa3, active compounds read low 0.999 | S. cerevisiae deletion strains, locus YLR258W, strain gsy2, active compounds read low 0.99 | S. cerevisiae deletion strains, locus YLR262C, strain YPT6 (second series), active compounds read low 0.935 | S. cerevisiae deletion strains, locus YLR262C, strain YPT6, active compounds read low 1.01 | S. cerevisiae deletion strains, locus YLR268W, strain sec22, active compounds read low 1.01 | S. cerevisiae deletion strains, locus YLR320W, strain mms22, active compounds read low 0.991 | S. cerevisiae deletion strains, locus YLR330W, strain CHS5, active compounds read low 1.01 | S. cerevisiae deletion strains, locus YLR342W, strain FKS1 (second series), active compounds read low 1.02 | S. cerevisiae deletion strains, locus YLR342W, strain FKS1, active compounds read low 0.986 | S. cerevisiae deletion strains, locus YLR357W, strain rsc2, active compounds read low 0.953 | S. cerevisiae deletion strains, locus YLR370C, strain arc18, active compounds read low 0.985 | S. cerevisiae deletion strains, locus YLR371W, strain rom2, active compounds read low 1.01 | S. cerevisiae deletion strains, locus YLR384C, strain iki3, active compounds read low 0.999 | S. cerevisiae deletion strains, locus YLR418C, strain cdc73, active compounds read low 1.05 | S. cerevisiae deletion strains, locus YML016C, strain PPZ1, active compounds read low 1.01 | S. cerevisiae deletion strains, locus YML032C, strain rad52, active compounds read low 1 | S. cerevisiae deletion strains, locus YML120C, strain ndi1, active compounds read low 0.989 | S. cerevisiae deletion strains, locus YML124C, strain tub3, active compounds read low 1.02 | S. cerevisiae deletion strains, locus YMR058W, strain fet3, active compounds read low 0.97 | S. cerevisiae deletion strains, locus YMR078C, strain ctf18, active compounds read low 1.02 | S. cerevisiae deletion strains, locus YMR125W, strain sto1, active compounds read low 0.969 | S. cerevisiae deletion strains, locus YMR129W, active compounds read low 0.984 | S. cerevisiae deletion strains, locus YMR205C, strain PFK2, active compounds read low 1.01 | S. cerevisiae deletion strains, locus YMR223W, strain ubp8, active compounds read low 1.03 | S. cerevisiae deletion strains, locus YMR231W, strain pep5, active compounds read low 1 | S. cerevisiae deletion strains, locus YMR307W, strain GAS1, active compounds read low 0.985 | S. cerevisiae deletion strains, locus YNL067W, strain RPL9B, active compounds read low 0.976 | S. cerevisiae deletion strains, locus YNL071W, strain lat1, active compounds read low 0.979 | S. cerevisiae deletion strains, locus YNL128W, strain TEP1, active compounds read low 1.02 | S. cerevisiae deletion strains, locus YNL153C, strain GIM3, active compounds read low 0.95 | S. cerevisiae deletion strains, locus YNL183C, strain NPR1, active compounds read low 0.943 | S. cerevisiae deletion strains, locus YNL209W, strain ssb2, active compounds read low 0.985 | S. cerevisiae deletion strains, locus YNL233W, strain BNI4, active compounds read low 0.988 | S. cerevisiae deletion strains, locus YNL248C, strain rpa49, active compounds read low 0.987 | S. cerevisiae deletion strains, locus YNL250W, strain rad50, active compounds read low 1.02 | S. cerevisiae deletion strains, locus YNL271C, strain bni1, active compounds read low 1.02 | S. cerevisiae deletion strains, locus YNL298W, strain CLA4, active compounds read low 1.02 | S. cerevisiae deletion strains, locus YNL307C, strain MCK1, active compounds read low 1.02 | S. cerevisiae deletion strains, locus YNL322C, strain KRE1 (second series), active compounds read low 0.993 | S. cerevisiae deletion strains, locus YNR049C, strain mso1, active compounds read low 0.99 | S. cerevisiae deletion strains, locus YNR052C, strain pop2, active compounds read low 1.02 | S. cerevisiae deletion strains, locus YOL006C, strain TOP1, active compounds read low 0.977 | S. cerevisiae deletion strains, locus YOL012C, strain htz1 1.02 | S. cerevisiae deletion strains, locus YOL147C, strain pex11, active compounds read low 1.02 | S. cerevisiae deletion strains, locus YOR001W, strain rrp6, active compounds read low 0.993 | S. cerevisiae deletion strains, locus YOR061W, strain CKA2, active compounds read low 1.01 | S. cerevisiae deletion strains, locus YOR069W, strain VPS5, active compounds read low 1.02 | S. cerevisiae deletion strains, locus YOR070C, strain gyp1, active compounds read low 1 | S. cerevisiae deletion strains, locus YOR080W, strain dia2, active compounds read low 0.99 | S. cerevisiae deletion strains, locus YOR083W, strain WHI5, active compounds read low 0.996 | S. cerevisiae deletion strains, locus YOR106W, strain vam3, active compounds read low 0.979 | S. cerevisiae deletion strains, locus YOR136W, strain idh2, active compounds read low 1.01 | S. cerevisiae deletion strains, locus YOR144C, strain elg1, active compounds read low 1.02 | S. cerevisiae deletion strains, locus YOR184W, strain ser1, active compounds read low 1 | S. cerevisiae deletion strains, locus YOR231W, strain MKK1, active compounds read low 0.997 | S. cerevisiae deletion strains, locus YOR265W, strain rbl2, active compounds read low 0.988 | S. cerevisiae deletion strains, locus YOR270C, strain vph1, active compounds read low 0.931 | S. cerevisiae deletion strains, locus YOR290C, strain snf2, active compounds read low 0.967 | S. cerevisiae deletion strains, locus YOR316C, strain cot1, active compounds read low 1.03 | S. cerevisiae deletion strains, locus YPL051W, strain arl3, active compounds read low 1.02 | S. cerevisiae deletion strains, locus YPL078C, strain atp4, active compounds read low 0.976 | S. cerevisiae deletion strains, locus YPL106C, strain sse1, active compounds read low 1 | S. cerevisiae deletion strains, locus YPL240C, strain hsp82, active compounds read low 1 | S. cerevisiae deletion strains, locus YPL241C, strain CIN2, active compounds read low 1.01 | S. cerevisiae deletion strains, locus YPL256C, strain CLN2, active compounds read low 0.985 | S. cerevisiae deletion strains, locus YPR119W, strain clb2, active compounds read low 1.01 | S. cerevisiae deletion strains, locus YPR141C, strain kar3, active compounds read low 1.02 | S. cerevisiae deletion strains, locus YPR163C, strain tif3, active compounds read low 1.02 | S. cerevisiae deletion strains, locus YPR167C, strain met16, active compounds read low 1.02 | S. cerevisiae deletion strains, strain wtn01, active compounds read low 1.03 | S. cerevisiae strains, strain wild type, active compounds read low 1.01
